Most compounds without a hit are left out; they make up all but 12% or so of the library.
JMJD2A Tudor inh: qHTS Assay for Inhibitors of JMJD2A-Tudor Domain; Lysine-specific demethylase 4A (Homo sapiens), O75164; AlphaScreen JMJD2A-Tudor / H3K4me3 peptide binding; Potency, µM (titrated, usually from 114 µM), inactives show top-dose activity change, negative = inhibition, actives largely listed as inhibitors; 4.4% of 390,000 active; AID 504339, 2011; note: % is set by controls: 0 for no effect and ±100 for the full control effect; nearly all actives have a fitted effect of over 50% in size
Sfp PPTase inh: qHTS Assay for Inhibitors of Bacillus subtilis Sfp phosphopantetheinyl transferase (PPTase) | 4'-phosphopantetheinyl transferase ffp (Bacillus subtilis), Q9F4F7 | Biochemical Sfp PPTase activity, qHTS | Potency, µM, inactives show largest response in the series, negative = inhibition, most hits filed as inhibitors | 3.5% of 310,000 active;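 note: the enzyme is Sfp with the accession as filed and its product quenches rhodamine fluorescence; 0% = enzyme reaction without inhibitor and -100% = no enzyme wells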
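Buffer: 50 mM Hepes-Na pH 7.6, 10 mM MgCl2, 0.01% Nonidet P-40, 0.01% BSA. Enzyme 15 nM, pre-exposed to compound 15 min; substrates then added and fluorescence change tracked over 30 min.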
G9a inh: qHTS Assay for Inhibitors of Histone Lysine Methyltransferase G9a; Histone-lysine N-methyltransferase EHMT2 (Homo sapiens), Q96KQ7; Potency, µM (doses to about 102 µM), for inactives: top-dose activity, negative = inhibition, most hits filed as inhibitors; 8.8% of 350,000 active; AID 504332, 2011; G9a H3K9 monomethylation, AlphaScreen, 2 h; note: % is set by controls: 0 for no effect and ±100 for the full control effect; nearly all actives have a fitted effect of over 75% in size
Target sequence (Q96KQ7 913-1193 limits assumed): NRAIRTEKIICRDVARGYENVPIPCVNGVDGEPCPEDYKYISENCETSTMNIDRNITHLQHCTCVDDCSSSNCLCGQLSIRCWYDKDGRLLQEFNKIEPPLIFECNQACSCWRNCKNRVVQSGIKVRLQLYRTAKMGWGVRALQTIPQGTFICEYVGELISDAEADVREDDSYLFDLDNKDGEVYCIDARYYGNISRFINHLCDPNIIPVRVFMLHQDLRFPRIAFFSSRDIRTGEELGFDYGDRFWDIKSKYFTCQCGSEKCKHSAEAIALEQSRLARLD
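G9a (20 nM) preincubated 15 min RT with compounds, then 500 nM biotinylated H3K9 peptide and 20 uM SAM added; 2 h RT reaction. Monomethyl-H3K9 product detected by AlphaScreen with anti-H3K9me1 antibody, streptavidin donor and anti-rabbit IgG acceptor beads.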
BAZ2B block: qHTS Assay for Inhibitors of BAZ2B | AlphaScreen BAZ2B-H3K14Ac peptide displacement | Potency, µM (highest dose often 114 µM), without a hit: at the top dose activity change, negative = inhibition, hits mostly inhibitors | 4.4% of 360,000 active | AID 504333, 2011; note: % is set by controls: 0 for no effect and ±100 for the full control effect; nearly all actives have a fitted effect of over 60% in size
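Multi-concentration screen (max 110 uM) measuring displacement of acetylated histone H3 peptide from BAZ2B by AlphaScreen, using 50 nM protein, 50 nM peptide and 10 ug/mL streptavidin donor plus Ni-chelate acceptor beads.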
HP1b binding inh: HTS for Inhibitors of HP1-beta Chromodomain Interactions with Methylated Histone Tails. 0.56% of 390,000 active. Potency, µM (highest dose often 114 µM), for inactives: at the top dose activity change, negative = inhibition, hits mostly inhibitors. AlphaScreen HP1-beta / biotin-H3K9me3 peptide binding. Chromobox protein homolog 1 (Homo sapiens), P83916; note: nearly all actives have a fitted effect of over 70% in size
Target sequence (P83916 whole entry, looked up): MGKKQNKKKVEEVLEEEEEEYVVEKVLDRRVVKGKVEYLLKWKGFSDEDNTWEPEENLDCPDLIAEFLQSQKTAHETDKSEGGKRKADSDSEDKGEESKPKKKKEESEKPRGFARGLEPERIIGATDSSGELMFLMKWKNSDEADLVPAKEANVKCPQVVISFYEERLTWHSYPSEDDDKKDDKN
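Compound inhibition of the preformed complex between 50 nM HP1-beta and 50 nM biotinylated H3K9me3 peptide was read by AlphaScreen. Buffer was PBS pH 7.4 with 0.01% Tween-20. Incubations ran 30 min at room temperature, with 10 ug/mL donor/acceptor beads.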
* hit, by the source's call; [ ] = dose if it differs, or a comment. Calls come from the whole dose curve; as a rule, active = well fitted curve in the direction sought with a large enough effect; inconclusive = small, poorly fitted or top-dose-only effect, or another doubt; inactive = no such curve, though single readings can be large; an effect the other way counts as inactive or inconclusive. Potency is the fitted concentration of half-maximal effect.

How did C#CCOCCOCCOCCNc1nc(N2CCN(C(=O)[C@H]([C@@H](C)CC)n3cc(CCCCN)nn3)CC2)nc(N2CCN(C(=O)[C@H](CCCCN)n3cc(CCCC)nn3)CC2)n1 do in these assays?
JMJD2A Tudor inh: -22%; G9a inh: 20%[2.33 µM]; BAZ2B block: -1%; HP1b binding inh: 10%

What do the screens show for `CCOC(=O)N1CCC(Nc2c(NCCN3CCN(Cc4ccccc4)CC3)c(=O)c2=O)CC1`?
JMJD2A Tudor inh: -12%; Sfp PPTase inh: 5%; G9a inh: 33%[59 µM]; BAZ2B block: 0%; HP1b binding inh: 19%

How did CON(C)S(=O)(=O)c1cccc(C(=O)Nc2cccc(S(=O)(=O)NC3=NCCCCC3)c2)c1 do in these assays?
JMJD2A Tudor inh: -13%; HP1b binding inh: 33%

Results for COc1ccccc1-c1oc2ccccc2c1C#CCCO ?
JMJD2A Tudor inh: inconclusive; G9a inh: -40%[0.501 µM]; BAZ2B block: 50µM*; HP1b binding inh: 62%

Results for CCc1c(C)sc(NC(=O)c2noc(C)c2[N+](=O)[O-])c1C#N ?
JMJD2A Tudor inh: -19%; Sfp PPTase inh: 50µM*; G9a inh: 40µM*; BAZ2B block: -38%; HP1b binding inh: -8%

How did Cn1c(SCC(=O)NNC(=S)Nc2ccccc2)nnc1-c1ccccc1 do in these assays?
JMJD2A Tudor inh: -16%; Sfp PPTase inh: 14%; G9a inh: inconclusive; BAZ2B block: 1%; HP1b binding inh: 37%

How did O=C(Nc1ccc(-n2ccc(C(F)(F)F)n2)cc1)c1cccs1 do in these assays?
JMJD2A Tudor inh: 4%; Sfp PPTase inh: 3%; G9a inh: 7%; BAZ2B block: -2%; HP1b binding inh: 40%

What do the screens show for `COc1ccc(C2CC(=O)Oc3c(C(CCN4CCCC(C)C4)c4cc(OC)c(OC)c(OC)c4)c(OC)cc(OC)c32)cc1` (stereo not drawn)?
JMJD2A Tudor inh: inconclusive; Sfp PPTase inh: -8%; HP1b binding inh: 17%

Results for O=C(Nc1cccc(Cl)c1)c1ccccc1 ?
JMJD2A Tudor inh: -4%; G9a inh: 8%[12.7 µM]; BAZ2B block: 5%; HP1b binding inh: 46%

Results for COc1ccc(N2CCN(C(=O)COC(=O)CNC(=O)c3ccccc3)CC2)cc1 ?
JMJD2A Tudor inh: -8%; Sfp PPTase inh: 14%; G9a inh: 20%; BAZ2B block: -14%; HP1b binding inh: 6%

Results for O=C1CCCc2c1cc(C(=O)Nc1ccc(Br)cn1)c(=O)n2-c1ccccc1 ?
JMJD2A Tudor inh: 79µM*; Sfp PPTase inh: inconclusive; G9a inh: -38%[12.7 µM]; BAZ2B block: -4%; HP1b binding inh: 23%

Results for CCOC(=O)c1sc2ncnc(N3CCN(C)CC3)c2c1C ?
JMJD2A Tudor inh: -21%; Sfp PPTase inh: 0%; G9a inh: inconclusive; BAZ2B block: -15%; HP1b binding inh: 8%

What do the screens show for `S=C(NCc1ccc(Cl)cc1)Nc1ccccc1Cl`?
JMJD2A Tudor inh: 2%; Sfp PPTase inh: 4%; G9a inh: 29%[59 µM]; BAZ2B block: -2%; HP1b binding inh: 39%

Results for CN(C)c1ccc(C(CNS(=O)(=O)c2ccc(Cl)cc2)N2CCOCC2)cc1 (stereo not drawn) ?
JMJD2A Tudor inh: inconclusive; G9a inh: inconclusive; BAZ2B block: 40µM*; HP1b binding inh: -18%

Results for CC(=O)N1C=Cc2c(c(C)c3c([nH]c4ccccc43)c2C)C1 ?
Sfp PPTase inh: inconclusive; G9a inh: -35%; BAZ2B block: -25%

What do the screens show for `Cc1ccc(NC(=O)Cc2n[nH]c(=S)n2C)cc1`?
JMJD2A Tudor inh: 8.9µM*; Sfp PPTase inh: 22%; G9a inh: inconclusive; BAZ2B block: -24%; HP1b binding inh: 31%

How did CN(C)c1ccc(/C=C/C(=O)c2ccccc2)cc1[N+](=O)[O-] do in these assays?
JMJD2A Tudor inh: 45µM*; Sfp PPTase inh: -15%; G9a inh: inconclusive; BAZ2B block: 14µM*; HP1b binding inh: inconclusive

Results for COc1ccc(NC(=O)N2CCCc3ccccc32)cc1 ?
JMJD2A Tudor inh: -5%; Sfp PPTase inh: 14%; G9a inh: inconclusive; BAZ2B block: 11%; HP1b binding inh: 32%

How did COc1ccc(/C(O)=C2/C(=O)C(=O)N(CC3CCCO3)C2c2cccc(OC)c2)cc1 (stereo not drawn) do in these assays?
JMJD2A Tudor inh: -34%; Sfp PPTase inh: -5%; G9a inh: -35%[59 µM]; BAZ2B block: -13%; HP1b binding inh: 23%

How did CN1C(=O)NC(c2ccc(O)cc2)C2=C1CN(c1cccc3ccccc13)C2=O (stereo not drawn) do in these assays?
JMJD2A Tudor inh: -11%[11.4 µM]; Sfp PPTase inh: -26%; G9a inh: 15%[59 µM]; BAZ2B block: -17%; HP1b binding inh: 48%

How did Cc1ccc(CNc2ncnc3ccc(-c4ccc5c(c4)OCO5)cc23)o1 do in these assays?
JMJD2A Tudor inh: 45µM*

Results for Cc1cc(C)cc(C(=O)NC(CC(N)=O)c2ccc(NCC3CC3)c([N+](=O)[O-])c2)c1 (stereo not drawn) ?
JMJD2A Tudor inh: -12%; Sfp PPTase inh: 6%; G9a inh: 79µM*; BAZ2B block: 5%[57.1 µM]; HP1b binding inh: 33%

What do the screens show for `COc1ccc(NC(=O)CCS(=O)(=O)c2ccc3c(c2)oc(=O)n3C)cc1`?
JMJD2A Tudor inh: -30%; Sfp PPTase inh: 9%; G9a inh: 8%; BAZ2B block: 50µM*; HP1b binding inh: 14%

What do the screens show for `Cc1cc2nc(CCN3CCOCC3)n(S(=O)(=O)c3ccc(C(C)(C)C)cc3)c2cc1C`?
JMJD2A Tudor inh: -21%; Sfp PPTase inh: 2%; G9a inh: 11%[59 µM]; BAZ2B block: 4%; HP1b binding inh: 12%

What do the screens show for `CC1(C)CC(=O)C2=C(C1)Nc1ccccc1S2`?
JMJD2A Tudor inh: -23%; Sfp PPTase inh: 0%; G9a inh: 40µM*; BAZ2B block: inconclusive; HP1b binding inh: -24%

Results for COc1ccccc1N1CCN(C(c2ccc(Cl)cc2)c2nnnn2C(C)(C)C)CC1 (stereo not drawn) ?
JMJD2A Tudor inh: inconclusive; Sfp PPTase inh: 4%; G9a inh: 8%[59 µM]; BAZ2B block: -38%; HP1b binding inh: -5%

Results for CN(C(=O)COC(=O)C12CC3CC(CC(C3)C1)C2)c1c(N)n(Cc2ccccc2)c(=O)[nH]c1=O ?
JMJD2A Tudor inh: -14%; G9a inh: -10%[2.33 µM]; BAZ2B block: 5%; HP1b binding inh: 4%

How did C=C1CC[C@H](O)C/C1=C/C=C1\CCC[C@]2(C)[C@@H]([C@H](C)/C=C/[C@H](C)C(C)C)CC[C@@H]12 do in these assays?
JMJD2A Tudor inh: inconclusive; G9a inh: 14µM*; BAZ2B block: -26%; HP1b binding inh: 4%
